Measurements reported in PubChem BioAssay (NCI).
About 83,000 compounds went through this panel and 20% of them were active in at least one assay; those are over-represented in the sample as a whole.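 In brief: 96-well plates, 48 h treatment, single concentration, percent growth endpoint.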 Values without a mark were called inactive. Calls of active or inactive are those of the source. How the source made its calls: active means growth percent below 10; inactive means the rest.

The compounds below were run on MDA-MB-468 breast (assay: NCI-60 one-dose screen, 48 h (100 = growth as untreated, 0 = no growth, -100 = all killed)). Settings: 10 µM unless noted.

Structure (SMILES)	growth
CC(C)=CCNc1ncnc2c1ncn2C1OC(COP(=O)(O)O)C(O)C1O (stereo not given)	23.3%
O=C(CN1CCN(c2cc(=O)[nH]c3ccc(F)cc23)CC1)Nc1ccc(Cl)cc1	58.2%
Cc1ccc(-n2nc3c(c(C#N)c2=O)CC(c2ccccc2Cl)C([N+](=O)[O-])=C3O)cc1 (stereo not given)	114%
O=C1/C(=C/c2ccc3c(c2)OCO3)SC(=S)N1CCc1ccc(O)cc1	67.8%
Cc1c(C(=O)CCl)c(=O)n(-c2ccccc2)n1C	-19.1% (active)
COC12C=C/C(=C(/C(=O)OCc3ccncc3)C(=O)CCCCCCCCC3(OC)C=C/C(=C(/C(=O)OCc4ccncc4)C(=O)CCCCCCCC1)O3)O2	-39% (active)
O=[N+]([O-])c1ccc2nc3c4ccccc4c4ccccc4c3nc2c1	75.2%
CN(C)c1ccc(/C=C(\C#N)c2cc3ccccc3[nH]2)cc1	-3.07% (active)
C=C1C(=O)O[C@H]2[C@H]1CC/C(COC(=O)/C=C\C(=O)NCc1ccc(Cn3c(=O)sn(-c4ccccc4)c3=O)cc1)=C\CC[C@@]1(C)O[C@@H]21	30.5%
COc1cc2nc(-c3ccc(C(F)(F)F)cc3)cc(OCCN3CCC(O)CC3)c2cc1OC	81.1%
CC(C)CSc1ncnc2nc[nH]c12	104%
C/C(=C(\c1ccc(OCCN2CCCCCC2)cc1)c1ccc(OC(=O)c2ccccc2)cc1)c1ccc(Cl)cc1	45.5%
Cn1ccnc1C(=O)/C=C/c1ccc(CNC(=O)c2ccc(S(F)(F)(F)(F)F)cc2)cc1	23.3%
c1ccc(C2NCCNC2c2ccccc2)cc1 (stereo not given)	111%
O=C(Nc1nccs1)c1noc2ccccc12	87.3%
O=S(=O)(Nc1ccc(-n2cnc3cc(-c4ccc(O)cc4)ccc32)cc1)C1CC1	111%
CCOC(=O)c1ccc(N/C=C/C(=O)c2ccccc2)cc1	98.9%
Cn1c([N+](=O)[O-])cnc1/C=C1\Oc2ccccc2C1=O	28.3%
CC(=O)OC[C@@]12Oc3c(cccc3-c3ccc(O)c4c3O[C@]3(COC(C)=O)C(=C4O)C(=O)C[C@H](C)[C@@H]3OC(C)=O)C(O)=C1C(=O)C[C@H](C)[C@@H]2OC(C)=O	-30.2% (active)
Cc1ccccc1-n1nnc(C(=O)Nc2nc(-c3ccccc3)c(-c3ccccc3)s2)c1C	61.9% [50 µM]

Structure (SMILES)	growth
Cc1cc(=O)[nH]c(N/N=C/c2cc(Br)ccc2O)n1	3.37% (active)
Cc1cc(C2(c3ccc(O)c(C)c3)OS(=O)(=O)c3ccccc32)ccc1O	98.9%
C#CCn1cnc2cnc(Nc3cccc(NC(=O)C=C)c3)nc21	55.1% [6.25 µM]
O=C1CCC(N2C(=O)c3cccc(NCCOCCOCCNC(=O)c4cc5c(o4)C(=O)c4ccccc4C5=O)c3C2=O)C(=O)N1 (stereo not given)	-41.6% (active)
CC(=O)OCCC(C)CCC=C(C)C (stereo not given)	122%
Cc1ccc([P+](Cc2ccc([N+](=O)[O-])cc2)(c2ccc(C)cc2)c2ccc(C)cc2)cc1	-11.7% (active)
CCOc1c(OC)cc2c(c1O)C(=O)N[C@@H]1[C@@H](O)[C@@H](O)[C@H](O)C[C@@H]21	94.9%
Cc1ccc(C)c2c1C(=O)OC2=O	110%
COc1cc(-c2nc(Nc3nc4ccccc4[nH]3)nc(N)c2C#N)cc(OC)c1OC	48.5%
C#C[C@@]1(O)[C@@H](CO)O[C@@H](n2cc(Cl)c3c(N)ccnc32)[C@@H]1O	72.3%
NNC(=O)Nc1ccccc1	104%
CN1CCN(C)c2cncc(Br)c2C1=O	106%
CCOC(=O)c1c(SC)nn(-c2cc(=O)[nH]c3ccc(Br)cc23)c1N	115%
O=C(Cn1cc(CSc2nc3ccccc3o2)nn1)Nc1ccc(F)cc1F	104%
CC1=C(O)C(=O)C(C(C#N)(C#N)C(C#N)C#N)C1 (stereo not given)	102%
O=C(N=c1n(-c2ccccc2)nc2n1CCN2C1=NCCN1)c1ccc(Cl)cc1	50.3%
O=C1/C(=C/c2ccc(Cl)cc2)SC(=S)N1CCc1ccc(O)cc1	73.1%
O=C(CCN1C(=O)/C(=C/c2ccc(O)cc2)SC1=S)Nc1ccc(Cl)cc1	95.3%
O=C(CSc1ncc(-c2ccccc2)n1-c1ccccc1)Nc1ccc(-c2nc3ccccc3s2)cc1	15.4%
Cc1[nH]c(=O)[nH]c(=O)c1Br	107%
